Screens deposited in PubChem BioAssay by several laboratories.
A selection: hits, their analogues and other compounds. The true share with any hit is near 4.6%.
V-ATPase pH – regulators of yeast V-ATPase proton transport. S. cerevisiae, pHLuorin cytosolic pH fluorescence. response, % at 10 µM. 0.37% of 350,000 active; in the data active means response mostly above about 7.3%, no sharp cut-off; inactive means mostly below about 5.4%; further: actives read high
tim10-1 inh – growth inhibitors of tim10-1 mutant yeast | S. cerevisiae tim10-1 ts strain growth, BacTiter-Glo, 24 h | 2.2% of 330,000 active | inhibition, % at 20 µM | AID 463190;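 active means inhibition of at least 40%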;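 further: mutant grown at 25 °C; 0% = DMSO wells with yeast and 100% = wells holding no yeast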
tim23-1 inh – inhibits growth of tim23-1 mutant yeast. 1.3% of 330,000 active. S. cerevisiae tim23-1 growth, BacTiter-Glo luminescence, 24 h. inhibition, % at 20 µM. AID 463212;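 active means growth inhibition of the mutant yeast at or above 50%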;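 further: temperature-sensitive mutant grown at 25 °C; plate controls were DMSO-treated mutant yeast for no effect and medium wells lacking yeast for full effect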
SKKanGAS inh – inhibitors of SKKanGAS S. pyogenes growth in kanamycin (SK-promoter or general growth effect); BacTiter-Glo, 6 h; inhibition, % at 7.5 µM; 1.3% of 300,000 active; AID 1662;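 active means mean replicate score, as percent of positive control median, at least 50; inconclusive means mean below 50 but one replicate at or above 50; inactive means mean and every replicate below 50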;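 further: strain carries kanamycin resistance gene driven by streptokinase promoter and grows in 40 µg/ml kanamycin; loss of luminescence reflects streptokinase promoter inhibition or plain growth inhibition; 0% = median of DMSO wells and 100% = positive control at its reference dose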
PfHsp90 yeast 2 – reduces growth (ATP signal) of yeast expressing P. falciparum Hsp90; S. cerevisiae expressing PfHsp90, BacTiter-Glo ATP, 48 h; yeast lacking PDR1 and PDR3 efflux regulators; inhibition, % at 9.4 µM; 0.32% of 310,000 active; AID 504621;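 active means every replicate shows inhibition above about 80%, whatever the replicate mean, limit read from the data; inconclusive means mean inhibition reaches the set limit but some replicate falls short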;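 further: 0% = DMSO neutral controls and 100% = 20 µM radicicol positive controls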
TIM10 inh – TIM10 yeast growth inhibition | S. cerevisiae TIM10 strain growth, BacTiter-Glo luminescence, 24 h | AID 463195 | inhibition, % at 10 µM | 1.4% of 330,000 active;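 active means inhibition of 40% or more at the single tested concentration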;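 further: wild-type TIM10 isogenic control strain grown at permissive 25 °C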
tim10-1 confirm – confirmation of tim10-1 mutant yeast growth inhibitors; shares compounds with tim10-1 inh; 56% of 7,400 active; inhibition, % at 20 µM; AID 463213; S. cerevisiae tim10-1 ts strain growth, BacTiter-Glo, 24 h;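 active means inhibition of yeast growth at or above a set limit in either of two repeat tests at 20 µM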;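 further: tim10-1 mutant grown at permissive 25 °C to find synthetic lethal compounds; 0% = DMSO yeast wells and 100% = medium wells without yeast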
tim10 confirm – confirmation of TIM10 yeast growth inhibitors. shares compounds with TIM10 inh. S. cerevisiae tim10 strain growth, BacTiter-Glo luminescence, 24 h. inhibition, % at 10 µM. 63% of 4,600 active. AID 463215;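 active means inhibition of yeast growth at or above a set limit in either of two replicates at 10 µM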;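 further: this counterscreen used the strain with wild-type TIM10; 0% = yeast with DMSO and 100% = medium wells lacking yeast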
* = called active by the depositor; ? = inconclusive; . = no result shown.

SMILES | V-ATPase pH | tim10-1 inh | tim23-1 inh | SKKanGAS inh | PfHsp90 yeast 2 | TIM10 inh | tim10-1 confirm | tim10 confirm
CCCNC(=O)Nc1ccc(F)c(Cl)c1 | -1.8 | -4.6 | 19.2 | -23.3 | 13.5 | -11.5 | . | .
COc1ccc2[nH]c3c(=O)n4c(nc3c2c1)SCC4 | -0.4 | 44.6* | 28.1 | 5.2 | -22.4 | 40.1* | 36.6* | 17.6
CC(=O)c1ccc(S(=O)(=O)N(C)CCCC(=O)NCc2ccc3c(c2)OCO3)cc1 | -1.0 | 13.4 | 23.1 | . | . | 5.7 | . | .
COc1ccc2nc(C)cc(N/N=C/c3cccc(OC)c3O)c2c1 | 2.0 | -4.6 | 1.8 | 11.8 | 15.0 | -6.6 | . | .
COc1ccc(-c2cn(CCO)c(-c3ccncc3)n2)cc1 | -2.3 | -22.3 | -9.5 | . | -8.9 | -6.0 | . | .
O=C(NC(=S)Nc1ccccc1N1CCCC1)c1cccc(F)c1 | -1.5 | 52.0* | 31.5 | -5.3 | -13.3 | 52.1* | 28.8 | 48.3*
CCCOc1ccc(C(=O)C(CN2CCOCC2)c2ccccc2)cc1 (stereo not drawn) | 0.3 | 45.9* | 32.0 | 0.9 | 12.9 | 50.2* | 46.4* | 8.4
C=CCOc1ccccc1CN(C(=O)CCl)c1ccc2c(c1)OCO2 | -0.1 | 4.9 | 45.8 | 0.8 | -24.0 | 32.7 | . | .
CCN(CC)S(=O)(=O)c1ccc(N2CCc3ccccc3C2)nc1 | -1.0 | 42.8* | 39.1 | -5.9 | -12.8 | 50.3* | 32.2* | 41.2*
C=CCN(Cc1cccc(OC)c1OC)C(=O)Oc1ccccc1 | -4.7 | -10.4 | 15.2 | . | -5.8 | -1.9 | . | .
CC(=O)OC1c2ccccc2C(=O)N1Cc1ccccc1 (stereo not drawn) | 6.0 | 5.3 | -9.0 | -3.2 | 10.5 | 1.9 | . | .
CCOC(=O)c1sc(N(Cc2ccccc2)C(=O)CSc2ncn[nH]2)nc1C | 0.2 | 34.3 | 34.2 | 2.5 | 27.5 | 11.3 | . | .
COc1ccc2nc(NC(=O)CN(c3ccc(C)cc3)S(=O)(=O)c3c(C)nn(C)c3C)sc2c1 | 0.0 | 44.7* | 40.1 | 25.7 | . | 41.5* | 30.9* | 44.1*
Cn1nc(C(F)(F)F)c2cc(NC(=O)OCc3ccc(F)cc3)sc21 | 3.1 | 57.8* | -6.4 | 0.0 | -15.5 | 56.2* | 48.8* | 54.0*
O=C(CN1CCN(C(=O)c2ccc(-c3nc4ccccc4s3)o2)CC1)Nc1ccc(F)cc1 | 6.2 | -12.1 | 40.2 | . | 9.2 | 14.7 | . | .
Cc1cc(NCc2ccccc2)nc(-c2ccccc2O)n1 | 0.0 | 64.3* | 47.3 | 17.0 | . | 66.5* | 49.0* | 46.2*
CCC(=NCc1ccco1)c1c(C(F)(F)F)[nH]n(-c2nc3ccccc3s2)c1=O | -3.4 | 64.6* | 18.5 | 12.2 | 16.9 | 44.2* | 62.5* | 41.0*
Cc1ccc(-c2csc3ncnc(Sc4nnc(CN5CCCCCC5=O)o4)c23)cc1 | 1.4 | 40.1* | 35.4 | 13.7 | 18.7 | 55.5* | 35.8* | 38.8*
CCOC(=O)C1CCCN(C(=O)c2sc3nc(-c4ccc(F)cc4)cn3c2C)C1 (stereo not drawn) | -2.3 | 52.7* | 41.0 | -3.6 | 3.0 | 55.7* | 48.3* | 42.5*
COc1ccc(/C=C/C(=O)C2(O)CCCCC2)cc1OC | 1.6 | 47.5* | 40.7 | 1.9 | . | 43.5* | 39.9* | 31.4*
N#Cc1nc(-c2cccs2)oc1NCCc1ccccc1 | -0.6 | 57.0* | 36.3 | 6.0 | . | 64.8* | 38.1* | 67.8*
CCOc1cc(/C=C2\C(=O)N(c3ccc(C(N)=O)cc3)N=C2C)ccc1OC(=O)c1cccs1 | -4.7 | 17.5 | 9.4 | 3.4 | 10.5 | 13.7 | . | .
COC(=O)c1ccc(NC(=O)c2cccc(Cl)c2)o1 | 0.1 | 0.6 | 11.2 | 4.2 | 8.7 | -1.4 | . | .
COc1ccccc1C=CC(=O)C=Cc1ccccc1OC | -3.0 | . | . | . | -16.0 | . | . | .
C[C@H]1C=C(C(=O)O)O[C@@H](OCc2ccc(CO)cc2)C1 | 1.7 | -13.8 | -1.9 | 1.9 | -11.4 | 2.2 | . | .
SMILES | V-ATPase pH | tim10-1 inh | tim23-1 inh | SKKanGAS inh | PfHsp90 yeast 2 | TIM10 inh | tim10-1 confirm | tim10 confirm
CCCOc1ccccc1C(=O)N(Cc1cccc(Br)c1)C1CCS(=O)(=O)C1 (stereo not drawn) | 2.9 | 39.9 | 29.1 | 2.7 | -15.2 | 16.3 | . | .
CCOC(=O)[C@@H]1[C@H]2COc3ccccc3[C@H]2N2C(=O)N(c3ccc(Cl)cc3)C(=O)[C@@]12C | 4.0 | 14.1 | 37.5 | 13.8 | 17.8 | 3.7 | . | .
COc1ccc(C(=O)/C=C/c2ccc(OC3CSC3)cc2)cc1OC | 1.2 | 42.3* | 29.8 | -3.2 | 10.3 | 41.7* | 28.3 | 9.7
COc1ccccc1C(=O)NC(=O)COC(=O)Cn1cnc2c1c(=O)n(C)c(=O)n2C | -7.6 | -2.8 | 5.8 | -6.0 | -3.3 | -4.3 | . | .
O=C(COc1ccc(-c2ccccc2)cc1)N1CCN(S(=O)(=O)Cc2ccccc2)CC1 | -2.3 | 17.5 | -13.7 | 1.8 | 8.0 | 18.1 | . | .
O=C(Oc1c(CN2CCOCC2)cc(Cl)c2cccnc12)c1cccs1 | 2.5 | 46.9* | 36.5 | -1.3 | 15.2 | 41.5* | 40.9* | 26.5
Nc1nc2ccccc2n1/N=C/c1cccnc1 | 0.5 | 0.6 | -34.9 | -2.2 | -8.9 | 9.6 | . | .
COc1ccc(-n2ccnc2SCC(=O)NC2CCCC2)cc1 | -1.9 | 9.1 | 10.4 | . | 15.2 | 1.5 | . | .
O=[N+]([O-])c1ccc(N=NN(CCO)CCO)cc1 | 2.9 | 7.1 | 13.3 | -6.5 | 11.5 | 10.2 | . | .
CCCCCCCC(=O)N/N=C/c1ccc([N+](=O)[O-])o1 | -2.5 | 55.2* | 43.1 | -0.6 | . | 49.4* | 56.3* | 26.1
CCc1cccc2sc(N3CCN(C(=O)c4ccc([N+](=O)[O-])o4)CC3)nc12 | 0.1 | 79.1* | 8.0 | 58.7* | 8.2 | 57.9* | 73.7* | 89.4*
CCC(C)C(=O)Nc1nc(C)c(-c2csc(Nc3ccc(Cl)cc3)n2)s1 (stereo not drawn) | 0.4 | 40.4* | 41.4 | 21.7 | -14.5 | 44.5* | 23.9 | 29.5
COc1ccc(C2=NS(=O)(=O)N(C)C(C(=O)Nc3ccc(C(C)=O)cc3)=C2)cc1OC | 1.0 | 18.7 | 10.7 | 2.0 | -17.3 | -1.9 | . | .
COC(=O)c1cc(-c2ccc(C)o2)nc2ccccc12 | 0.3 | 22.8 | 14.7 | 3.7 | -3.4 | 21.6 | . | .
O=C1NC(c2ccc(Br)cc2)=N/C1=C/c1ccco1 | 2.7 | 14.8 | 13.4 | -1.8 | 1.7 | 8.2 | . | .
CN(C)CCCNS(=O)(=O)c1ccc(N2CCC(c3ccc(Cl)cc3)=N2)cc1 | . | 58.9* | 11.2 | -2.0 | . | 51.7* | 39.9* | 50.3*
C[C@@H]1CC=C[C@H]2[C@H]1C(=O)N(Cc1ccccc1)[C@H]2c1ccc2ccccc2c1 | 0.9 | 45.6* | 40.2 | 43.7 | 26.7 | 47.9* | 47.0* | 47.2*
CCOC(=O)C1CCN(C(=O)c2sc3nc(-c4ccc(F)cc4)cn3c2C)CC1 | -2.5 | 74.2* | 43.2 | -3.0 | -1.8 | 78.1* | 73.8* | 69.2*
O=C(c1cc(-c2ccco2)on1)N1CCN(C(c2ccccc2)c2ccccc2)CC1 | -0.6 | 61.7* | 30.3 | 5.7 | -13.8 | 67.2* | 62.3* | 58.5*
